Measurements as given in PubChem BioAssay (NCI).
The panel holds about 83,000 compounds, 20% with a hit somewhere; the sample as a whole holds those more often.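 Single-concentration screen, 48 h exposure, 96-well plates. Endpoint: percent growth. Below 10 = active.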 A number with no mark means an inactive call. Active and inactive are the calls of the source.

Assays:
Assay in all cases: NCI-60 one-dose screen, 48 h (100 = growth as untreated, 0 = no growth, -100 = all killed)
[1] = test system: BT-549 breast; settings: 10 µM unless noted
[2] = test system: MDA-MB-435 melanoma; settings: 10 µM unless noted
[3] = test system: SW-620 colon; settings: 10 µM unless noted
[4] = test system: MCF7 breast; settings: 10 µM
[5] = test system: HCT-116 colon; settings: 10 µM unless noted
[6] = test system: HCC-2998 colon; settings: 10 µM unless noted
[7] = test system: KM12 colon; settings: 10 µM unless noted

## CCOC(=O)c1ccc2[nH]c(-c3ccccc3)cc(=O)c2c1
[1]
  growth: 103%
[2]
  growth: 107%
[3]
  growth: 103%
[4]
  growth: 99.8%
[5]
  growth: 99.4%
[6]
  growth: 112%
[7]
  growth: 105%

## Cn1c2c(c(=O)[nH]c1=O)NC1=C(C(=O)c3ccccc31)C1(C=C(O)c3ccccc31)N2 (stereo unspecified)
[1]
  growth: 180%
[2]
  growth: 117%
[3]
  growth: 123%
[4]
  growth: 91%
[5]
  growth: 96.5%
[6]
  growth: 130%
[7]
  growth: 104%

## COc1ccc(C2=NN(/C=C3\SC(=O)NC3=Nc3ccc(F)cc3)C(c3ccc(F)cc3)C2)cc1 (stereo unspecified)
[1]
  growth: 98%
[2]
  growth: 106%
[3]
  growth: 99.2%
[4]
  growth: 94.5%
[5]
  growth: 105%
[6]
  growth: 101%
[7]
  growth: 98.2%

## O=C(Nc1ccc(F)c(Cl)c1)Nc1ccc(Cl)c(Cl)c1
[1]
  growth: 64%
[2]
  growth: -7.47% (active)
[3]
  growth: 35%
[4]
  growth: 55.1%
[5]
  growth: 50.6%
[6]
  growth: 94.6%
[7]
  growth: 51.6%

## CN1C(=O)N(C)C2C1NN=c1s/c(=C\c3ccc(Cl)cc3Cl)c(=O)n12 (stereo unspecified)
[1]
  growth: 17.4%
[2]
  growth: -17% (active)
[3]
  growth: 27.8%
[4]
  growth: 17.7%
[5]
  growth: 8.45% (active)
[6]
  growth: 21.7%
[7]
  growth: 6.57% (active)

## COC(=O)C1=Nc2ccc(F)cc2/C1=C/c1sc(=S)[nH]c1O
[1]
  growth: -3.33% (active)
[2]
  growth: -20.9% (active)
[3]
  growth: 22.6%
[4]
  growth: 12.5%
[5]
  growth: 6.89% (active)
[6]
  growth: 25%
[7]
  growth: 10.3%

## CNCCNc1nc2ccccc2c2c(=O)c3cc(F)ccc3sc12
[1]
  growth: 82.4%
[2]
  growth: -61.1% (active)
[3]
  growth: -63.3% (active)
[4]
  growth: -44.5% (active)
[5]
  growth: 0.271% (active)
[6]
  growth: -41.8% (active)
[7]
  growth: -33.8% (active)

## CN=c1ccc2nc3ccc(N)cc3sc-2c1
[1]
  growth: 52.4%
[2]
  growth: -62.6% (active)
[3]
  growth: 10.8%
[4]
  growth: -12.7% (active)
[5]
  growth: 6.01% (active)
[6]
  growth: 49.8%
[7]
  growth: 27.9%

## COc1ccc(-c2cc(=O)c3c(OC)c4ccoc4c(/C=C/C=O)c3o2)cc1
[1]
  growth: -22.9% (active)
[2]
  growth: 21.5%
[3]
  growth: 19.6%
[4]
  growth: 17.3%
[5]
  growth: -73% (active)
[6]
  growth: 92.3%
[7]
  growth: 80%

## O=C(Cn1cc(COc2ncnc3c2cnn3-c2ccccc2)nn1)Nc1cccc2ccccc12
[1]
  growth: 99.5%
[2]
  growth: 94%
[3]
  growth: 99.1%
[4]
  growth: 85%
[5]
  growth: 102%
[6]
  growth: 104%
[7]
  growth: 93.8%

## CC(C)CCOc1ccc(-c2n[nH]c(C(F)(F)F)c2-c2cncc(C#N)c2)c(O)c1
[1]
  growth: 6.56% (active)
[2]
  growth: 7.91% (active)
[3]
  growth: 14.3%
[4]
  growth: 2.95% (active)
[5]
  growth: 2.41% (active)
[6]
  growth: 16.2%
[7]
  growth: 7.94% (active)

## Cn1nc(C(F)(F)F)c(-c2ccc(Cl)c(C(F)(F)F)c2)c1-c1ccc(OCc2ccc(Cl)cc2)cc1O
[1]
  growth: 39.8%
[2]
  growth: 24.7%
[3]
  growth: 13.9%
[4]
  growth: 4.01% (active)
[5]
  growth: -0.403% (active)
[6]
  growth: 13.5%
[7]
  growth: 8.83% (active)

## COc1ccc(S(=O)(=O)N(Cc2ccc3c(n2)C=CC(C)(C)O3)C2CCC2)cc1OC
[1]
  growth: -25.2% (active)
[2]
  growth: -34.7% (active)
[3]
  growth: 3.81% (active)
[4]
  growth: 2.14% (active)
[5]
  growth: -5.68% (active)
[6]
  growth: -1.63% (active)
[7]
  growth: -1.42% (active)

## O=c1[nH]nnc2c1ncn2C1OC(CO)C(O)C1O (stereo unspecified)
[1]
  growth: 97.7%
[2]
  growth: 76.5%
[3]
  growth: 63.3%
[4]
  growth: 63.9%
[5]
  growth: 51.8%
[6]
  growth: 34.4%
[7]
  growth: 60.7%

## COc1ccc(Nc2nc(N/N=C/c3ccc(O)cc3)nc(Nc3ccc([N+](=O)[O-])cc3)n2)cc1
[1]
  growth: 114%
[2]
  growth: 116%
[3]
  growth: 112%
[4]
  growth: 97.4%
[5]
  growth: 105%
[6]
  growth: 102%
[7]
  growth: 121%

## COc1cc(/C=C2\CN(S(=O)(=O)c3ccccc3)C/C(=C\c3cc(CN4CCCC4)c(O)c(OC)c3)C2=O)cc(CN2CCCC2)c1O
[1]
  growth: 33.5%
[2]
  growth: -37.1% (active)
[3]
  growth: 4.93% (active)
[4]
  growth: 5.38% (active)
[5]
  growth: -81.1% (active)
[6]
  growth: -87.9% (active)
[7]
  growth: -56.3% (active)

## CCOC(=O)c1cc2c(n1Cc1cc(OC)c(OC)c(OC)c1)-c1oncc1CCC2
[1]
  growth: 31.9%
[2]
  growth: -53.9% (active)
[3]
  growth: 21.5%
[4]
  growth: 7.45% (active)
[5]
  growth: 8.98% (active)
[6]
  growth: 17.2%
[7]
  growth: 28.4%

## CCOc1cc2c(cc1OCC)C(c1cc(C)c(O)c(C)c1)NCC2 (stereo unspecified)
[1]
  growth: 107%
[2]
  growth: 97.5%
[3]
  growth: 100%
[4]
  growth: 89.1%
[5]
  growth: 94.2%
[6]
  growth: 103%
[7]
  growth: 103%

## CN1CCN(Cc2ccc(C(=O)Nc3cncc(C#Cc4cnc(N)c5ccccc45)c3)cc2C(F)(F)F)CC1
[1]
  growth: 72%
[2]
  growth: -89.2% (active)
[3]
  growth: -66.3% (active)
[4]
  growth: -68.3% (active)
[5]
  growth: -84.5% (active)
[6]
  growth: -52.6% (active)
[7]
  growth: -70.4% (active)

## CCCCc1ccc(NS(=O)(=O)c2cc3c4c(c2)CCN4C(=O)CC3)cc1
[1]
  growth: 0.335% (active)
[2]
  growth: 29.6%
[3]
  growth: 25.3%
[4]
  growth: 16.2%
[5]
  growth: 13.4%
[6]
  growth: 19%
[7]
  growth: 21%

## CCN1C(=O)N(CC)C2Nn3c(s/c(=C4\C(=O)N(C(C)C)c5ccccc54)c3=O)=NC21 (stereo unspecified)
[1]
  growth: 27.7%
[2]
  growth: 1.02% (active)
[3]
  growth: 32.4%
[4]
  growth: 9% (active)
[5]
  growth: 6.5% (active)
[6]
  growth: 34.6%
[7]
  growth: 28.5%

## O=C(CSc1ncccc1C(=O)O)Nc1ccc(Oc2ccccc2)cc1
[1]
  growth: 97.8%
[2]
  growth: 105%
[3]
  growth: 91.9%
[4]
  growth: 91.5%
[5]
  growth: 96.9%
[6]
  growth: 102%
[7]
  growth: 110%

## Cc1ccc2c(n1)C(=O)C(Oc1ccc(Br)cc1)=CC2=O
[1]
  growth: 86.5%
[2]
  growth: 101%
[3]
  growth: 94%
[4]
  growth: 85.6%
[5]
  growth: 87.3%
[6]
  growth: 101%
[7]
  growth: 102%

## COc1ccccc1C(=O)/C=C/c1ccccc1
[1]
  growth: 77.5%
[2]
  growth: 78.4%
[3]
  growth: 67.4%
[4]
  growth: 28.6%
[5]
  growth: 37%
[6]
  growth: 103%
[7]
  growth: 55.2%

## CCOC(=O)c1sc(-c2ccc(OS(=O)(=O)c3cccs3)c(C=O)c2)nc1C
[1]
  growth: -7.24% (active)
[2]
  growth: -15.1% (active)
[3]
  growth: 8.51% (active)
[4]
  growth: -21.7% (active)
[5]
  growth: 2.95% (active)
[6]
  growth: 46.4%
[7]
  growth: 0.602% (active)

## O=c1c2cccc(F)c2sc2c(N3CCNCC3)nc3ccccc3c12
[1]
  growth: 73.7%
[2]
  growth: 2.82% (active)
[3]
  growth: -39.8% (active)
[4]
  growth: -20.6% (active)
[5]
  growth: 7.91% (active)
[6]
  growth: -6.49% (active)
[7]
  growth: 10.4%

## Cc1ccccc1CNC(=O)C1CN(c2ccc(Cl)cc2)N(c2ccc(Cl)cc2)C1=O (stereo unspecified)
[1]
  growth: 90.6%
[2]
  growth: 35.9%
[3]
  growth: 81.9%
[4]
  growth: 74.1%
[5]
  growth: 83.8%
[6]
  growth: 100%
[7]
  growth: 87.2%

## Cc1cccc(NC(=O)c2sc3nc4c(cc3c2N)CCCC4)c1C
[1]
  growth: 37.5%
[2]
  growth: -40.6% (active)
[3]
  growth: 23.7%
[4]
  growth: 17.1%
[5]
  growth: 14.8%
[6]
  growth: 22.8%
[7]
  growth: 8.85% (active)

## COc1ccc(-c2nsc3c2NC(=O)CC3c2cccc(OC)c2)cc1 (stereo unspecified)
[1]
  growth: 39.6%
[2]
  growth: -30.6% (active)
[3]
  growth: 27.2%
[4]
  growth: 18.3%
[5]
  growth: 29%
[6]
  growth: 57.4%
[7]
  growth: 36.2%

## COc1cc2c(cc1OC)C(=O)C(CC1CCN(C(=O)Nc3ccc(C)cc3)CC1)C2 (stereo unspecified)
[1]
  growth: 96.6%
[2]
  growth: 97.7%
[3]
  growth: 94.6%
[4]
  growth: 90.4%
[5]
  growth: 97.4%
[6]
  growth: 116%
[7]
  growth: 94.3%

## O=C1/C(=C/c2cccc(O)c2)COc2ccc(O)cc21
[1]
  growth: 98.1%
[2]
  growth: 60.3%
[3]
  growth: 9.65% (active)
[4]
  growth: 14%
[5]
  growth: 10.1%
[6]
  growth: 103%
[7]
  growth: 20.9%

## O=c1c2cc(F)ccc2sc2c(NCCN3CCCC3)nc3ccccc3c12
[1]
  growth: 86.7%
[2]
  growth: 23.2%
[3]
  growth: 19.1%
[4]
  growth: 30.4%
[5]
  growth: 39.1%
[6]
  growth: 30.9%
[7]
  growth: 39.5%

## CNCCNc1nc2ccccc2c2c(=O)c3cc(OC)ccc3sc12
[1]
  growth: 76.1%
[2]
  growth: -86.1% (active)
[3]
  growth: -78.3% (active)
[4]
  growth: -56.9% (active)
[5]
  growth: -82.3% (active)
[6]
  growth: -68.7% (active)
[7]
  growth: -75.7% (active)
